Calls of active or inactive are those of the source. The calls were made as follows: active = hit-call score of the fitted dose curve at least 0.9, where 1 is the maximum; inactive = score below 0.9.
Columns and labels:
Settings in all cases: mRNA level, 48 h; actives raise or lower the signal
CYP2C9 (gene 1559) = assay: LTEA_HepaRG_CYP2C9: Life Technologies and Expression Analysis (LTEA) Assay for CYP2C9 using HepaRG (AID 2283484)
How it was run: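 HepaRG, 48 h dosing, 8-pt half-log series, top 100 uM, 0.5% DMSO vehicle. Read-out: CYP2C9 transcript by TaqMan qRT-PCR, housekeeping-normalized (ACTB/GAPDH/POLR2A). Gain or loss fitted vs DMSO baseline.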

CYP2E1 (gene 1571) = assay: LTEA_HepaRG_CYP2E1: Life Technologies and Expression Analysis (LTEA) Assay for CYP2E1 using HepaRG (AID 2283485)
How it was run: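 CYP2E1 transcript was measured by TaqMan qRT-PCR in human HepaRG cultures after 48 h chemical exposure (top 100 uM, half-log steps, 0.5% DMSO vehicle). Housekeeping-gene normalization; gain or loss fitted relative to DMSO baseline.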

CYP4A11 (gene 1579) = assay: LTEA_HepaRG_CYP4A11: Life Technologies and Expression Analysis (LTEA) Assay for CYP4A11 using HepaRG (AID 2283486)
How it was run: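 HepaRG, 48 h chem exposure, 8 conc (100 uM top, half-log), 0.5% DMSO vehicle; qRT-PCR readout, housekeeping-gene normalized; bidirectional curve fit vs DMSO baseline.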

[1] = read-out: Cytochrome P450 3A4 (Homo sapiens) (UniProt P08684); assay: LTEA_HepaRG_CYP3A4: Life Technologies and Expression Analysis (LTEA) Assay for CYP3A4 using HepaRG (AID 2283487)
How it was run: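 Differentiated HepaRG cells, plated 48 h, then dosed 48 h in serum-free induction medium with 0.5% DMSO, 8 half-log concentrations up to 100 uM, duplicate. CYP3A4 mRNA by qRT-PCR, normalized to ACTB/GAPDH/POLR2A; bidirectional fit versus DMSO.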

[2] = read-out: DNA damage-inducible transcript 3 (DDIT3), DDIT3 (gene 1649); assay: LTEA_HepaRG_DDIT3: Life Technologies and Expression Analysis (LTEA) Assay for DNA damage-inducible transcript 3 (DDIT3) using HepaRG (AID 2283488)
How it was run: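 qRT-PCR readout (Fluidigm TaqMan), housekeeping-normalized to ACTB, GAPDH, POLR2A. HepaRG cells, 48 h exposure, 8-point half-log series from 100 uM in 0.5% DMSO, duplicates. Gain or loss of signal fitted against DMSO baseline.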

[3] = read-out: Pro-epidermal growth factor (Homo sapiens) (UniProt P01133); assay: LTEA_HepaRG_EGF: Life Technologies and Expression Analysis (LTEA) Assay for Epidermal growth factor (EGF) using HepaRG (AID 2283489)
How it was run: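 HepaRG, 48 h dosing, 100 uM top, half-log x8, 0.5% DMSO. Readout: TaqMan qRT-PCR (Fluidigm array), housekeeping-normalized. Gain or loss of signal fit vs DMSO.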

[4] = read-out: Early growth response protein 1 (EGR1) transcription factor, EGR1 (gene 1958); assay: LTEA_HepaRG_EGR1: Life Technologies and Expression Analysis (LTEA) Assay for Early growth response protein 1 (EGR1) transcription factor using HepaRG (AID 2283490)
How it was run: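 HepaRG, 48 h exposure, 8-pt half-log series from 100 uM, 0.5% DMSO vehicle; EGR1 transcript by TaqMan qRT-PCR (Fluidigm array), housekeeping-normalized; bidirectional fit relative to DMSO baseline.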

[5] = read-out: Ezrin (EZR), EZR (gene 7430); assay: LTEA_HepaRG_EZR: Life Technologies and Expression Analysis (LTEA) Assay for Ezrin (EZR) using HepaRG (AID 2283491)
How it was run: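 EZR transcript levels came from Fluidigm qRT-PCR and were normalized to three housekeeping genes after 48 h chemical exposure of HepaRG cells. Dosing used an 8-point half-log series with a 100 uM top concentration in 0.5% DMSO, tested in duplicate; both directions were fitted versus vehicle.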

[6] = read-out: Cytochrome P450 3A7 (Homo sapiens) (UniProt P24462); assay: LTEA_HepaRG_CYP3A7: Life Technologies and Expression Analysis (LTEA) Assay for CYP3A7 using HepaRG (AID 2283492)
How it was run: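 Human HepaRG liver cells, 48 h post-plating, switched to serum-free induction medium and exposed in duplicate for 48 h. Dosing: 100 uM top, half-log dilutions, 8 points, 0.5% DMSO vehicle. Read-out: CYP3A7 mRNA, gain or loss fitted against DMSO baseline.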

[7] = read-out: Fatty Acid-Binding Protein 1 (FABP1), FABP1 (gene 2168); assay: LTEA_HepaRG_FABP1: Life Technologies and Expression Analysis (LTEA) Assay for Fatty Acid-Binding Protein 1 (FABP1) using HepaRG (AID 2283494)
How it was run: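 qRT-PCR readout of FABP1 transcript (normalized to three housekeeping genes) after 48 h chemical exposure of HepaRG cells; eight concentrations, half-log steps, max 100 uM, 0.5% DMSO vehicle; gain or loss fitted relative to DMSO baseline.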

[8] = read-out: Cytochrome P450 4A22 (Homo sapiens) (UniProt Q5TCH4); assay: LTEA_HepaRG_CYP4A22: Life Technologies and Expression Analysis (LTEA) Assay for Cytochrome P450 4A22 (CYP4A22) using HepaRG (AID 2283495)
How it was run: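 Readout is CYP4A22 transcript induction or loss, quantified by qRT-PCR and normalized to ACTB, GAPDH and POLR2A. Human HepaRG cells receive test chemicals for 48 h at eight half-log concentrations from 100 uM in 0.5% DMSO.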

[9] = read-out: Cytochrome P450 7A1 (Homo sapiens) (UniProt P22680); assay: LTEA_HepaRG_CYP7A1: Life Technologies and Expression Analysis (LTEA) Assay for Cytochrome P450 7A1 (CYP7A1) using HepaRG (AID 2283496)
How it was run: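 Using 0.5% DMSO as vehicle and baseline, chemicals were tested in duplicate over an 8-point range from 100 uM on HepaRG cells for 48 h; qRT-PCR signals were normalised to ACTB, GAPDH and POLR2A.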

[10] = read-out: Glutathione S-Transferase (GSTA2), GSTA2 (gene 2939); assay: LTEA_HepaRG_GSTA2: Life Technologies and Expression Analysis (LTEA) Assay for Glutathione S-Transferase (GSTA2) using HepaRG (AID 2283497)
How it was run: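 qRT-PCR readout of GSTA2 transcript, normalized to three housekeeping genes, fitted bidirectionally against 0.5% DMSO baseline. Differentiated HepaRG cells received compound for 48 h at 8 concentrations (top 100 uM, half-log steps).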

[11] = read-out: Glutamate-cysteine ligase catalytic (GCLC), GCLC (gene 2729); assay: LTEA_HepaRG_GCLC: Life Technologies and Expression Analysis (LTEA) Assay for Glutamate-cysteine ligase catalytic (GCLC) using HepaRG (AID 2283498)
How it was run: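 HepaRG, 48 h exposure, 8-pt half-log series from 100 uM, 0.5% DMSO vehicle; TaqMan qRT-PCR for GCLC mRNA, housekeeping-normalized; bidirectional curve fit vs DMSO baseline.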

[12] = read-out: growth arrest and DNA damage 45 (GADD45G), GADD45G (gene 10912); assay: LTEA_HepaRG_GADD45G: Life Technologies and Expression Analysis (LTEA) Assay for growth arrest and DNA damage 45 (GADD45G) using HepaRG (AID 2283499)
How it was run: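 Gain or loss of GADD45G mRNA, quantified by TaqMan qRT-PCR against three housekeeping genes, is fitted in both directions relative to 0.5% DMSO. Human HepaRG cultures receive test chemical for 48 h at up to 100 uM.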

[13] = read-out: Glutamate-cysteine ligase regulatory (GCLM), GCLM (gene 2730); assay: LTEA_HepaRG_GCLM: Life Technologies and Expression Analysis (LTEA) Assay for Glutamate-cysteine ligase regulatory (GCLM) using HepaRG (AID 2283500)
How it was run: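 HepaRG, 48 h dosing, 100 uM top, half-log x8, 0.5% DMSO vehicle. Readout: GCLM mRNA by TaqMan qRT-PCR, housekeeping-normalized (ACTB/GAPDH/POLR2A). Curves fit bidirectionally vs DMSO baseline.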

[14] = read-out: Glutathione S-transferase M3 (GSTM3), GSTM3 (gene 2947); assay: LTEA_HepaRG_GSTM3: Life Technologies and Expression Analysis (LTEA) Assay for Glutathione S-transferase M3 (GSTM3) using HepaRG (AID 2283501)
How it was run: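 HepaRG, plated 48 h, then serum-free induction medium; test chemical 48 h, duplicate; 100 uM top, half-log x8, 0.5% DMSO. Read-out: GSTM3 mRNA (TaqMan qRT-PCR, Fluidigm array). Bidirectional fit vs DMSO.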

[15] = read-out: Heat shock 70 kDa protein 1 (HSPA1A), gene 3303; assay: LTEA_HepaRG_HSPA1A: Life Technologies and Expression Analysis (LTEA) Assay for Heat shock 70 kDa protein 1 (HSPA1A) using HepaRG (AID 2283502)
How it was run: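 HepaRG, 48 h exposure, 8-pt half-log CRC from 100 uM in 0.5% DMSO, duplicates. Readout: TaqMan qRT-PCR of HSPA1A mRNA, housekeeping-normalized (ACTB/GAPDH/POLR2A). Bidirectional fit vs 0.5% DMSO baseline.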

[16] = read-out: Hypoxia-inducible factor 1-alpha (Homo sapiens) (UniProt Q16665); assay: LTEA_HepaRG_HIF1A: Life Technologies and Expression Analysis (LTEA) Assay for Hypoxia-inducible factor 1 (HIF1A) Trancription factor using HepaRG (AID 2283503)
How it was run: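 Gain- or loss-of-signal HIF1A mRNA changes are fitted against a DMSO baseline. HepaRG cultures receive eight concentrations, highest 100 uM, for 48 h in serum-free induction medium with 0.5% DMSO.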

CYP3A5 (gene 1577) = assay: LTEA_HepaRG_CYP3A5: Life Technologies and Expression Analysis (LTEA) Assay for CYP3A5 using HepaRG (AID 2283493)
How it was run: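 qRT-PCR read-out: CYP3A5 transcript in HepaRG lysates, housekeeping-normalized (ACTB/GAPDH/POLR2A), fitted bidirectionally against 0.5% DMSO baseline. Exposure 48 h, eight half-log concentrations up to 100 uM, duplicates.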

Measured: AC50

Sequence of Hypoxia-inducible factor 1-alpha (Homo sapiens) (Q16665 whole entry, looked up): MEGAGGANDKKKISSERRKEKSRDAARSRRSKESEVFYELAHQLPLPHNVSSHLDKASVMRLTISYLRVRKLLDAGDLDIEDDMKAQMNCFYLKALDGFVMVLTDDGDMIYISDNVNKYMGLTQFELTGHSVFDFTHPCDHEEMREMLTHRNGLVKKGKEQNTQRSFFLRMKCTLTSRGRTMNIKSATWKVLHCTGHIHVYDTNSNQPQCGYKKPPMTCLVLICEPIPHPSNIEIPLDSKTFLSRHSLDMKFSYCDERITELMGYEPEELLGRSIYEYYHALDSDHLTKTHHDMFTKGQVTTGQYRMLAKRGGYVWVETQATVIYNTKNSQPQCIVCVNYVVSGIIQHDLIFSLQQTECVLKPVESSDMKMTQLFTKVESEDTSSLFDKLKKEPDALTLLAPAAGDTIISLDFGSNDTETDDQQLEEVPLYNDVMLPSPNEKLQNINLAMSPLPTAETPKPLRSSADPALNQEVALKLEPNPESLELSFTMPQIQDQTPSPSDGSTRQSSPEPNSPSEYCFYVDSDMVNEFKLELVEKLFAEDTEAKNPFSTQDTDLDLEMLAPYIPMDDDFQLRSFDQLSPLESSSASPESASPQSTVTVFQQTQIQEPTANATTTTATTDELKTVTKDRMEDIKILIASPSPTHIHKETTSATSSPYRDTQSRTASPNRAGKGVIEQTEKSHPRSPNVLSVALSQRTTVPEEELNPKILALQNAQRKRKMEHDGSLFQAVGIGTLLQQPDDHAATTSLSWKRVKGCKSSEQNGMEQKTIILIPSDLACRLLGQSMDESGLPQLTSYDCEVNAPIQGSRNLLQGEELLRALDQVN
Sequence of Cytochrome P450 3A4 (Homo sapiens) (P08684 whole entry, looked up): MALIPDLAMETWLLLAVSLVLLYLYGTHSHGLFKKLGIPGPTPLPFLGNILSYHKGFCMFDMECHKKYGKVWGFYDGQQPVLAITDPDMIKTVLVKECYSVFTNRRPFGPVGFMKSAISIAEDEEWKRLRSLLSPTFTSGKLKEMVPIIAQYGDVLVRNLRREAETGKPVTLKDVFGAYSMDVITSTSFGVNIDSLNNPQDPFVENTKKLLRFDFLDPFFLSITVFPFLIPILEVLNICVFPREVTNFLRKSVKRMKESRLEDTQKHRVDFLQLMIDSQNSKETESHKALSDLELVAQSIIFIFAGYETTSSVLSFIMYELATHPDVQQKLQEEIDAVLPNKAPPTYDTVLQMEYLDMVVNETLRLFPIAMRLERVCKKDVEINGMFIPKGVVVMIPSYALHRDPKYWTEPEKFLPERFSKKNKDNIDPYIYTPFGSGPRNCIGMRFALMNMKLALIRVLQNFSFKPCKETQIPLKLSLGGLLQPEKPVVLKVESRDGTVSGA
Sequence of Cytochrome P450 3A7 (Homo sapiens) (P24462 whole entry, looked up): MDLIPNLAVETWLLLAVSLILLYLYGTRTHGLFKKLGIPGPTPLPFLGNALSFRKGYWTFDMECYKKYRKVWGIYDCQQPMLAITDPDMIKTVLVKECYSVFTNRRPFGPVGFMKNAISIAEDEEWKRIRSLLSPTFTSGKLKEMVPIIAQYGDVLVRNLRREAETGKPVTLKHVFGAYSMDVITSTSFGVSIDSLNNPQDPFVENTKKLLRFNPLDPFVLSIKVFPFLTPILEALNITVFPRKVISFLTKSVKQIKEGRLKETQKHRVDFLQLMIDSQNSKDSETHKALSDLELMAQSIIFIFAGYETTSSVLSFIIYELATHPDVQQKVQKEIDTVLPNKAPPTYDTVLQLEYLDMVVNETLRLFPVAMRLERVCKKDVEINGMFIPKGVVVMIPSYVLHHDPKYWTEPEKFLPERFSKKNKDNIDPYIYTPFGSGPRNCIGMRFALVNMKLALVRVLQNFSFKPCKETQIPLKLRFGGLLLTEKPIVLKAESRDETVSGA

CCCOC(=O)NCCCN(C)C
not listed: CYP3A5 (gene 1577)
inactive: all other assays above

C[C@]12CC[C@@H]3c4ccc(O)cc4C[C@@H](CCCCCCCCCS(=O)CCCC(F)(F)C(F)(F)F)[C@H]3[C@@H]1CC[C@@H]2O (some centres not stated)
inactive: [5] | [8] | [15] | [16]
active: CYP2C9 (gene 1559) 28.7 µM | CYP2E1 (gene 1571) 20.2 µM | CYP4A11 (gene 1579) 30.9 µM | [1] 31.1 µM | [2] 9.92 µM | [3] 0.0848 µM | [4] 0.119 µM | [6] 24.9 µM | CYP3A5 (gene 1577) 15.7 µM | [7] 25.8 µM | [9] 15 µM | [10] 28.1 µM | [12] 13 µM | [13] 0.0464 µM | [14] 29.8 µM

CC(C)(C)[C@@H](O)[C@@H](Cc1ccc(Cl)cc1)n1cncn1
active: CYP2E1 (gene 1571) 50 µM | CYP4A11 (gene 1579) 50 µM | [1] 7.74 µM | [6] 5.85 µM | [7] 50 µM | [8] 27.8 µM
not listed: [11] | [15]
inactive: all other assays above

CCNc1nc(N)nc(Cl)n1
active: CYP2E1 (gene 1571) 50 µM | [1] 3.18 µM | [6] 9.92 µM
not listed: [11]
inactive: all other assays above

Oc1ccc(C(c2ccc(O)cc2)C(Cl)(Cl)Cl)cc1
active: CYP2C9 (gene 1559) 93.1 µM | CYP2E1 (gene 1571) 93.8 µM | CYP4A11 (gene 1579) 93.2 µM | [1] 78.7 µM | [2] 80.3 µM | [4] 77.7 µM | [5] 80.9 µM | [6] 79.8 µM | CYP3A5 (gene 1577) 70.7 µM | [7] 94.3 µM | [10] 78.2 µM | [12] 78.9 µM | [15] 94.5 µM | [16] 79.5 µM
inactive: [3] | [8] | [9] | [13] | [14]

Cc1nn(C)c(Oc2ccccc2)c1C=NOCc1ccc(C(=O)OC(C)(C)C)cc1
inactive: [3] | [16]
active: CYP2C9 (gene 1559) 20.1 µM | CYP2E1 (gene 1571) 2.75 µM | CYP4A11 (gene 1579) 2.99 µM | [1] 1.84 µM | [2] 3.27 µM | [4] 1.22 µM | [5] 3.29 µM | [6] 1.37 µM | [7] 7.21 µM | [8] 2.91 µM | [9] 34.7 µM | [10] 30.4 µM | [12] 3.1 µM | [13] 17.6 µM | [14] 3 µM | [15] 1.57 µM

Source: PubChem BioAssay (EPA / NIEHS)
